Structures can show the parent of a compound that is named as a salt.
Legend:
Assay in all cases: Euclidean distance of Cell Painting phenotypic profile (signed KS, 77 features) to DMSO centroid (dimensionless distance); 5 or 10 uM (library dependent); higher = stronger phenotypic change vs DMSO (phenoactivity)
Details in all cases: 48 h
786-O = system: 786-O
Method in brief: (§1)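 Phenoactivity is defined as the Euclidean distance from a compound profile to the median vehicle profile. Each profile comprised 77 Harmony features, scored as signed Kolmogorov-Smirnov statistics versus same-plate vehicle wells, then plate-position corrected, correlation-weighted and replicate-averaged at the top dose. Five cancer lines and one healthy fibroblast line were exposed to library compounds for 48 h at 10 or 5 uM (0.1% DMSO final).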

A549 = system: A549
Method in brief: as §1

DU145 = system: DU145
Method in brief: as §1

FB = system: FB
Method in brief: as §1

HEPG2 = system: HEPG2
Method in brief: as §1

OVCAR4 = system: OVCAR4
Method in brief: as §1

| SMILES | Euclidean distance (786-O) | Euclidean distance (A549) | Euclidean distance (DU145) | Euclidean distance (FB) | Euclidean distance (HEPG2) | Euclidean distance (OVCAR4) |
| --- | --- | --- | --- | --- | --- | --- |
| O=C1CCc2ccc(OCCCCN3CCN(c4cccc(Cl)c4Cl)CC3)cc2N1 [Aripiprazole] | 1.08 | 0.975 | 0.573 | 0.979 | 0.512 | 1.21 |
| COc1ccccc1N1CCN(CC(O)COc2cccc3ccccc23)CC1 (configuration not stated) [Naftopidil] | 1.4 | 1.01 | 0.795 | 1.01 | 0.934 | 0.99 |
| COC[C@H](NC(=O)c1cnc(C)s1)C(=O)N[C@@H](COC)C(=O)N[C@@H](Cc1ccccc1)C(=O)[C@@]1(C)CO1 [Oprozomib (ONX 0912)] | 5.53 | 4.48 | 5.47 | 4.12 | 4.53 | 4.85 |
| CCCc1nc(C(C)(C)O)c(C(=O)OCc2oc(=O)oc2C)n1Cc1ccc(-c2ccccc2-c2nnn[nH]2)cc1 [Olmesartan Medoxomil] | 2.78 | 2.49 | 2.38 | 3.38 | 3.32 | 3.28 |
| O=C(Nc1cccc(Cl)c1)Nc1ncc(CCNc2ncnc3ccsc23)s1 [SNS-314 Mesylate] | 1.07 | 1.84 | 0.974 | 1.73 | 0.589 | 1 |
| Nc1ccn([C@@H]2O[C@H](CO)[C@@H](O)[C@@H]2O)c(=O)n1 [Cytarabine] | 3.08 | 2.79 | 2.54 | 3.39 | 2.79 | 3.15 |
| COc1cnc(NS(=O)(=O)c2ccc(N)cc2)nc1 [Sulfameter] | 1.33 | 1.11 | 0.768 | 1.28 | 1.49 | 1.5 |
| COC(c1ccccc1)(c1ccccc1)[C@H](Oc1nc(C)cc(C)n1)C(=O)O [Ambrisentan] | 1.45 | 0.738 | 1.17 | 0.718 | 2.03 | 1.52 |
| CC(O)(P(=O)(O)O)P(=O)(O)O [Etidronate] | 1.27 | 1.25 | 1.1 | 1.04 | 0.55 | 1.15 |
| COCCNc1cc(NC(=O)N2CCCc3cc(CN4CCN(C)CC4=O)c(C=O)nc32)ncc1C#N | 0.599 | 1.34 | 0.736 | 1.03 | 1.18 | 0.826 |
| Cn1nnc2c(C(N)=O)ncn2c1=O [Temozolomide] | 1.44 | 0.97 | 2.71 | 0.972 | 1.44 | 0.619 |
| Cc1cc(=O)n(-c2ccccc2)n1C [Antipyrine] | 1.52 | 0.45 | 1.03 | 1.42 | 0.888 | 0.707 |
| CC(=O)Nc1cccc(-n2c(=O)n(C3CC3)c(=O)c3c(Nc4ccc(I)cc4F)n(C)c(=O)c(C)c32)c1 | 3.52 | 3.28 | 3.33 | 3.79 | 1.56 | 1.94 |
| Cc1cccc(-c2[nH]c(C(C)(C)C)nc2-c2ccc3c(c2)OCO3)n1 | 1.83 | 1.76 | 0.978 | 2.17 | 1.99 | 1.62 |
| C=CC(=O)N1CCC(Oc2cc3c(Nc4ccc(Cl)c(Cl)c4F)ncnc3cc2OC)CC1 [Poziotinib (HM781-36B)] | 1.98 | 3.02 | 2.11 | 2.99 | 3.43 | 2.12 |
| Oc1c2ccccc2c2c3c(cccc13)N=N2 | 1.18 | 1.08 | 0.792 | 0.94 | 1.13 | 0.655 |
| CCOCc1nc2c(N)nc3ccccc3c2n1CC(C)(C)O [Resiquimod] | 1.35 | 1.05 | 1.47 | 0.954 | 0.587 | 1.19 |
| NC[C@H]1O[C@H](O[C@H]2[C@H](O)[C@@H](O[C@H]3O[C@H](CO)[C@@H](O)[C@H](N)[C@H]3O)[C@H](N)C[C@@H]2N)[C@H](O)[C@@H](O)[C@@H]1O [Kanamycin sulfate] | 1.57 | 0.801 | 1.16 | 0.974 | 2.18 | 1.35 |
| CC(C)[C@H](NC(=O)[C@H](CC(=O)O)NC(=O)[C@H](CCCCN)NC(=O)[C@@H](N)CCCN=C(N)N)C(=O)N[C@@H](Cc1ccc(O)cc1)C(=O)O [Thymopentin] | 1.56 | 1.19 | 0.821 | 0.825 | 0.557 | 1.06 |
| C[C@H]1COC2=C1C(=O)C(=O)c1c2ccc2c1CCCC2(C)C [Cryptotanshinone] | 1.53 | 2.51 | 1.48 | 1.17 | 1.25 | 1.31 |
| COC(=O)[C@]12CCC(C)(C)C[C@H]1[C@H]1C(=O)C=C3[C@@]4(C)C=C(C#N)C(=O)C(C)(C)[C@@H]4CC[C@@]3(C)[C@]1(C)CC2 [Bardoxolone Methyl] | 5.4 | 5.71 | 5.63 | 2.1 | 4.01 | 6.33 |
| C[C@H]1COC2(CCN(c3nc(=O)c4cc(C(F)(F)F)cc([N+](=O)[O-])c4s3)CC2)O1 (racemic) [BTZ043 Racemate] | 1.5 | 0.656 | 1.01 | 1.47 | 0.565 | 0.748 |
| Fc1cc(-c2cccc3ncc(-c4cnn(C5CCNCC5)c4)nc23)cc(F)c1CN1CCOCC1 | 2.09 | 3.31 | 2.11 | 3.84 | 2.39 | 1.28 |
| O=[N+]([O-])c1cncn1CCN1CCOCC1 [Nimorazole] | 0.827 | 0.551 | 1.21 | 0.76 | 1.18 | 0.937 |

| SMILES | Euclidean distance (786-O) | Euclidean distance (A549) | Euclidean distance (DU145) | Euclidean distance (FB) | Euclidean distance (HEPG2) | Euclidean distance (OVCAR4) |
| --- | --- | --- | --- | --- | --- | --- |
| CC(=O)OCC(=O)NCCCOc1cccc(CN2CCCCC2)c1 [Roxatidine Acetate HCl] | 1.32 | 0.853 | 0.769 | 0.72 | 0.711 | 0.763 |
| COc1c(N2C[C@@H]3CCCN[C@@H]3C2)c(F)cc2c(=O)c(C(=O)O)cn(C3CC3)c12 [Moxifloxacin] | 1.32 | 0.519 | 0.919 | 1.06 | 0.804 | 0.918 |
| OC(c1cc(C(F)(F)F)nc2c(C(F)(F)F)cccc12)C1CCCCN1 (configuration not stated) [Mefloquine HCl] | 2.22 | 2.49 | 1.85 | 2.46 | 4.9 | 2.05 |
| COc1ccc2cc3[n+](cc2c1OC)CCc1cc2c(cc1-3)OCO2 [Berberine] | 1.31 | 1.85 | 0.876 | 1.96 | 1.57 | 1.4 |
| CCc1c(O)cc(O)c(C(=O)c2ccc(OCCN3CCOCC3)c(OC)c2)c1CC(=O)N(CCOC)CCOC | 2.14 | 3.28 | 2.34 | 3.63 | 2.39 | 3.18 |
| COc1ccc(C(=O)Nc2sc3c(c2C(N)=O)CCCC3)cc1OC | 1.04 | 2.61 | 1.02 | 0.845 | 0.747 | 2.82 |
| CCC[C@@H]1C[C@@H](C(=O)N[C@@H]([C@H]2O[C@H](SC)[C@H](O)[C@@H](O)[C@H]2O)[C@@H](C)O)N(C)C1 [Lincomycin HCl] | 1.49 | 0.984 | 0.817 | 1.01 | 0.457 | 1.31 |
| CCc1cc2c(cc1CC)CC(NC[C@H](O)c1ccc(O)c3[nH]c(=O)ccc13)C2 [Indacaterol Maleate] | 0.915 | 0.63 | 1.14 | 1.67 | 0.818 | 1.02 |
| C1N2CN3CN1CN(C2)C3 [Methenamine] | 1.23 | 0.437 | 0.592 | 0.896 | 0.586 | 1.2 |
| CCCCCCCCCCCC(=O)O [Lauric Acid] | 1.1 | 0.784 | 1.21 | 1.34 | 0.884 | 0.985 |
| Nc1c(CC(=O)O)cccc1C(=O)c1ccc(Br)cc1 [Bromfenac Sodium] | 1.21 | 1.01 | 0.957 | 1.42 | 0.3 | 1.75 |
| NC(N)=Nc1nc(CSCC/C(N)=N/S(N)(=O)=O)cs1 [Famotidine] | 1.72 | 0.931 | 1.5 | 1.11 | 2.27 | 1.1 |
| C/C(=C\C(=O)OCCCCCCCCC(=O)O)C[C@@H]1OC[C@H](C[C@@H]2O[C@H]2[C@@H](C)[C@H](C)O)[C@@H](O)[C@H]1O [Mupirocin] | 1.8 | 0.693 | 0.636 | 0.92 | 0.693 | 1.35 |
| C[C@H](Nc1ccc(C#N)n(C)c1=O)c1cc2cc(Cl)ccc2[nH]c1=O [Olutasidenib (FT-2102)] | 1.42 | 0.866 | 0.784 | 1.36 | 0.641 | 1.06 |
| NC(=O)/N=N/C(N)=O [Azodicarbonamide] | 1.07 | 0.533 | 1.15 | 0.879 | 1.28 | 1.14 |
| CNC(=O)c1ccccc1Sc1ccc2c(/C=C/c3ccccn3)n[nH]c2c1 [Axitinib] | 3.11 | 3.76 | 3.18 | 3.27 | 2.51 | 3.92 |
| O=S(=O)(O)c1cc(O)ccc1O [Ethamsylate] | 0.716 | 0.847 | 0.74 | 1.11 | 0.713 | 1.57 |
| CN1CCN(c2c(F)cc3c(=O)c(C(=O)O)cn4c3c2OCN4C)CC1 [Marbofloxacin] | 0.878 | 0.762 | 0.494 | 1.1 | 1.53 | 0.752 |
| CC1(C)S[C@@H]2[C@H](NC(=O)[C@H](N)c3ccc(O)cc3)C(=O)N2[C@H]1C(=O)O [Amoxicillin] | 1.02 | 1.01 | 0.78 | 0.837 | 0.318 | 1.22 |
| Cc1c(F)cc(C(=O)NC2CC2)cc1-c1ccc(C(=O)NCC(C)(C)C)cn1 | 1.17 | 0.619 | 1.23 | 0.572 | 0.761 | 1.09 |
| N[C@@]1(C(=O)O)CS(=O)(=O)[C@H]2[C@H](C(=O)O)[C@H]21 | 0.494 | 1.32 | 0.671 | 0.749 | 0.743 | 0.75 |
| Cc1nnc(SCC2=C(C(=O)O)N3C(=O)[C@@H](NC(=O)Cn4cnnn4)[C@H]3SC2)s1 [Cefazolin Sodium] | 0.929 | 0.587 | 0.958 | 0.961 | 1.06 | 1.27 |
| CCOC(=O)C(C)(C)Oc1ccc(Cl)cc1 [Clofibrate] | 0.866 | 0.429 | 1.7 | 1.41 | 0.393 | 0.939 |

From the supplement of paper PMC10127200
